Screening results as filed in PubChem BioAssay.
BRCA1 expr up: increases BRCA1 expression. MCF7-BRCA1-FFLuc reporter, luminescence, 48 h; response scale: scaled: vehicle 0%, 10 µM genistein 100%. Potency, µM (top dose mostly 46.1 µM), for inactives: at the highest dose activation, most hits filed as activators. 380,000 compounds, 1.1% hits; also: potency is read from the fitted curve at half-maximal effect; nearly all actives have a fitted effect of over 80% in size
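Reporter cells (MCF7, BRCA1 promoter-firefly luciferase) received library compounds across a concentration series for 48 h. End-point luminescence was measured and concentration-effect curves derived after normalization.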
mIDH1 inhibitor: human IDH1 R132H inhibition; O75874; IDH1-R132H enzyme, NADPH consumption, diaphorase/resazurin fluorescence; Potency, µM (top dose mostly 76.6 µM), for the others: at the highest dose activity change, negative = inhibition, most hits filed as inhibitors; 390,000 compounds, 0.093% hits; AID 602179; also: potency is read from the fitted curve at half-maximal effect; % is scaled to controls: 0 for no effect and ±100 for the full control effect; nearly all actives have a fitted effect of over 65% in size
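IDH1-R132H (0.5 ug/mL) preincubated 30 min with compound, then NADPH (0.016 mM) and alpha-KG (2 mM) added; 80 min at RT, pH 7.5. Remaining NADPH coupled via diaphorase/resazurin to fluorescence (540/590 nm); concentration-response curves normalized to no-enzyme control.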
IL-2 act: activates IL-2 in a cell-based reporter assay; IL-2 activation reporter assay, cell-based qHTS; stimulated with anti-CD3/CD4/CD28 beads; in transgenic mouse T cells; activation, % (series mostly up to about 46 µM); 360,000 compounds, 0.065% hits; in the data active = activation above about 50%; inconclusive = mostly about 30% to 49%; also: 0% is about no effect
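Using fluorescent plate cytometry, EGFP and DsRed are detected in transgenic mouse T cells stimulated 18 h at 37 degrees C with antibody-coated beads after 60 min compound pretreatment.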
rTrxR1 inhibitor: rat TrxR1 inhibition | 390,000 compounds, 1% hits | O89049 | recombinant rTrxR1, NADPH fluorescence consumption, selenite substrate | Potency, µM (series often up to 114 µM), without a hit: at the highest dose activity change, negative = inhibition, hits mostly inhibitors; also: potency is read from the fitted curve at half-maximal effect; % is scaled to controls: 0 for no effect and ±100 for the full control effect; nearly all actives have a fitted effect of over 65% in size
Target sequence (O89049 whole entry, looked up): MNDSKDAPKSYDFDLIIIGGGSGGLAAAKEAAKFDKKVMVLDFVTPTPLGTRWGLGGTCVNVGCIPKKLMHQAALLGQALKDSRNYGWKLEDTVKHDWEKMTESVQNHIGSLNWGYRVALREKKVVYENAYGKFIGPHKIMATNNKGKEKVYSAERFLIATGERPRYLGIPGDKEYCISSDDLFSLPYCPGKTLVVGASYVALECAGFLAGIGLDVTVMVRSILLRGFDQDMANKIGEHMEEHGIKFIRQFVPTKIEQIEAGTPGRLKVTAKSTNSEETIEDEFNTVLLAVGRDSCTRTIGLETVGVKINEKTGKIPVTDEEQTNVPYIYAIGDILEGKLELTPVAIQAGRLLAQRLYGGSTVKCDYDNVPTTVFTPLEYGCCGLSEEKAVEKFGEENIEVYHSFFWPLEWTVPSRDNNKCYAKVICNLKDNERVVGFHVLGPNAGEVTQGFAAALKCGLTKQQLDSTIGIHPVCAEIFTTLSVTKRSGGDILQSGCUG
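Rat TrxR1 (90 nM in the dispensed reagent) was pre-reduced with 400 uM NADPH for 5 min at room temperature, then incubated with compound for 15 min. After 400 uM selenite was added, NADPH fluorescence (Ex 340/Em 450 nm) was followed for 8 min.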
Giardia kill: kills Giardia lamblia | activity change, % at 7.66 µM, hits read low | Giardia lamblia trophozoite viability | AID 540267 | 340,000 compounds, 0.15% hits; in the data active = activity change below about -80%; inconclusive = between about -30% and that limit;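 also: parasites exposed to compound for two days anaerobically before the ATP read; % is scaled to controls: 0 for no effect and ±100 for the full control effect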
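Killing of trophozoites was scored by loss of ATP luminescence after a 48 hrs anaerobic exposure to compounds at 37 deg C, using 100 cells per well.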
TrxR1 substrate: substrates of rat thioredoxin reductase 1; purified TrxR1 substrate turnover, NADPH consumption readout; O89049; Potency, µM (doses to about 114 µM), inactives show top-dose activity change, negative = substrate turnover; 390,000 compounds, 0.01% hits; also: potency is read from the fitted curve at half-maximal effect; % is scaled to controls: 0 for no effect and ±100 for the full control effect; nearly all actives have a fitted effect of over 50% in size
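Rat TrxR1, dispensed at 90 nM, was prereduced with 400 uM NADPH (final) for 5 min at ~22 deg C, then incubated with compound 15 min before 400 uM selenite. A first-read NADPH fluorescence drop versus no-compound background flagged substrates.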
An asterisk follows results filed as active; ? = inconclusive; . = no result given; ! = a repeat was not active; [ ] = dose if it differs, or a comment. In the library only some 2.2% were active in any assay of this set; here they are far more common. Unless noted, calls follow the shape of the dose curve; as a rule, active = well fitted curve in the direction sought with a large enough effect; inconclusive = small, poorly fitted or top-dose-only effect, or another doubt; inactive = no such curve, though single readings can be large; an effect the other way counts as inactive or inconclusive.

SMILES	BRCA1 expr up	mIDH1 inhibitor	IL-2 act	rTrxR1 inhibitor	Giardia kill	TrxR1 substrate
COc1ccc(CN2C(=O)NC(=O)/C(=C/c3ccc([N+](=O)[O-])s3)C2=O)cc1	-15%	-4%	-3	40µM*	-20	-5%
COc1cc2nc(N3CCCN(C)CC3)nc(N(C)C3CCN(C)CC3)c2cc1OC	-63%	.	.	?	.	90%
CCN(CC)C(=O)c1ccc(NC(=O)c2cccc(S(=O)(=O)N3CCN(C)CC3)c2)cc1	-17%	5%	-3	5%	2	-5%
O=C1NC(=O)N(c2ccc(Cl)cc2)C(=O)/C1=C/c1coc2ccc(O)cc2c1=O	-35%	-7%	0	?	-8	2%
O=C1NC(=O)N(c2cccc(Cl)c2)C(=O)/C1=C\c1ccc(Sc2nc3ccccc3[nH]2)o1	9%	?	-8	8.9µM*	-25	5%
O=[N+]([O-])c1ccc2nc(N3CCNCC3)ccc2c1	81%	-8%	0	79µM*!	-9	5%[57.1 µM]
Fc1ccc(C2=CCN(C(c3ccc(Cl)cc3)c3nnnn3Cc3ccccc3)CC2)cc1 (stereo not given)	-21%	1%	-2	39%	16	16%
COc1ccc2c(c1)C13CCCCC1C(C2)N(C)CC3 (stereo not given)	.	.	.	11%[57.1 µM]	.	7%[57.1 µM]
COc1cc(C=C2C(=O)NC(=O)NC2=O)ccc1OCc1ccc([N+](=O)[O-])cc1	?	10%	0	?	10	4%[57.1 µM]
CCCCCn1c(=O)c(C(=O)Nc2nc3ccccc3[nH]2)c(O)c2ccccc21	-8%	7%	-2	21%[57.1 µM]	42	-12%[57.1 µM]
O=C1NC(=O)N(c2ccccc2)C(=O)/C1=C/c1ccc(Sc2ccccc2)o1	-35%	-8%	96*	14µM*	4	-4%
O=C1NC(=O)N(Cc2ccco2)C(=O)/C1=C\c1cccn1CCOc1ccc(Cl)cc1	19%	-2%	-3	22µM*	-2	2%
COc1ccc(CN2C(=O)NC(=O)/C(=C\c3ccco3)C2=O)cc1	-10%	-3%	-1	?	-5	-5%
Cc1cccc(OCCn2c(=O)oc3ccc(C)cc32)c1	8.9µM*	-10%	-1	10%	17	-10%
CCOC(=O)C1CCCN(c2ccc([N+](=O)[O-])c3nonc23)C1 (stereo not given)	-22%	-16%	6	-6%	-95*	-6%
O=C(c1ccc(CS(=O)(=O)c2ccc(Br)cc2)o1)N1CCC2(CC1)OCCO2	7%	-4%	1	7%	-12	2%
COc1ccc(C(=O)N2CCC3(CC2)OCCO3)cc1	2%	-8%	-3	4%	0	3%
O=C(c1ccc2nc(-c3ccco3)c(-c3ccco3)nc2c1)N1CCC2(CC1)OCCO2	5%	2%	3	4.5µM*	10	3%
Cn1c(O)c(C(c2ccncc2)c2c(O)n(C)c(=S)n(C)c2=O)c(=O)n(C)c1=S	12%	-5%	0	7.9µM*	15	-9%
CS(=O)(=O)NNC(=O)Cn1nnc(-c2ccc(OCc3ccccc3Cl)cc2)n1	11µM*	-5%	1	29%	6	-4%
O=C(CCl)Nc1nccs1	-53%	-1%	0	13µM*	29	0%
O=C1NC(=S)NC(=O)C1C/C=C/c1ccccc1	0%	0%	0	50µM*	-7	-6%
N#CC(C#N)=Cc1ccc(N2CCOCC2)cc1	-8%	-5%	-1	71µM*	-11	-9%
Cc1ccc(C(=O)Nc2nc3ccccc3[nH]2)cc1	-79%	-2%	-2	6%	-92*	2%
O=C(c1ccco1)N1CCN(C(=O)c2ccc(COc3ccc(Cl)cc3Cl)o2)CC1	10%	-10%	0	7.1µM*	4	-3%[57.1 µM]
O=C1NC(=S)N(c2ccccc2)C(=O)/C1=C/c1ccco1	-15%	-16%	-1	20µM*	-24	-6%
C[C@H]1CC[C@@H]2[C@@H](C)[C@H]3C(CC4C5CC=C6CC(O[C@@H]7O[C@H](CO)C(O[C@@H]8O[C@@H](C)[C@H](O)[C@@H](O)[C@H]8O)[C@H](O)[C@H]7O[C@@H]7O[C@@H](C)[C@H](O)[C@@H](O)[C@H]7O)CC[C@]6(C)C5CC[C@@]43C)N2C1 (stereo not given in full)	.	.	.	-33%	-5	-3%
O=C(Oc1ccc([N+](=O)[O-])cc1)N1CCN(/[N+]([O-])=N/Oc2ccc([N+](=O)[O-])cc2[N+](=O)[O-])CC1	16%	.	.	?	.	6%
